Here are results for 93 molecules from PubChem BioAssay AID1376 (SRMLSC, 2008).

The campaign covered roughly 220,000 compounds. About 530 (0.24%) were called active. No stated cut-off is given here; in the data, active means inhibition above about 13%; inconclusive means no clear call, values can overlap the other calls; inactive means below that. The sample as a whole holds a higher share of actives than the screen did. Measured potencies and affinities stand elsewhere.

The target of this test is Bifunctional protein GlmU (Mycobacterium tuberculosis (strain ATCC 25618 / H37Rv)) (UniProt P9WMN3). Description: inhibition of mycobacterial GlmU enzyme – biochemical, glucosamine-1-phosphate acetyltransferase (AID 1376).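 Further: 0% = complete reaction with vehicle and 100% = reaction without substrate.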 The settings on record: M. tuberculosis GlmU acetyltransferase enzyme assay; active compounds read high;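 tested at 30 µM in the primary screen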.
Chain of Bifunctional protein GlmU (Mycobacterium tuberculosis (strain ATCC 25618 / H37Rv)) (P9WMN3 whole entry, looked up): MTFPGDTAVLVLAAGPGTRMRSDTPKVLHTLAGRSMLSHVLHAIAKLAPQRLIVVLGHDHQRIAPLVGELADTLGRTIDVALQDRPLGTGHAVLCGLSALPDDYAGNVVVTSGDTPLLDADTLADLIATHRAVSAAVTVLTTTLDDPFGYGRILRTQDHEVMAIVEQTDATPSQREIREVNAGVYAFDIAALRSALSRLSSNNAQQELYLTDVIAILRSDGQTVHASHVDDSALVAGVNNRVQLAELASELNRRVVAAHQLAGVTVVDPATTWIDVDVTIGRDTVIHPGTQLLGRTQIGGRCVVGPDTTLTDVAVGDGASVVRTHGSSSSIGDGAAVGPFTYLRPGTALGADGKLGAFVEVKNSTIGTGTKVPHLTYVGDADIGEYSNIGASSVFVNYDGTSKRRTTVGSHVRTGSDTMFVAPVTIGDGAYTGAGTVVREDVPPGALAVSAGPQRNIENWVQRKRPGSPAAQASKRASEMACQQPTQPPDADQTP
In general, inhibition refers to the drop in the measured response relative to a control, in per cent. Turning to `CC1(C)CC(=O)C(/C=N/c2ccccn2)=C(O)C1`, the inhibition is 0.36% (inactive).

As to `CCc1ccc(Nc2nc3ccccc3c(=O)s2)cc1`, the inhibition was -0.12% (inactive).

Turning to `Cc1cc(C)n(-c2nc(C)nc(NCc3ccccc3)n2)n1`, the inhibition was -4.13% (inactive).

Turning to `Cc1cccc(S(=O)(=O)Nc2cccc3c2C(=O)c2ccccc2-3)c1`, the inhibition is 2.87% (inactive).

Take `O=C(Nc1ccc(SC(F)F)cc1)c1ccc(F)cc1`: the inhibition was 2.04% (inactive).

As to `CC(C1CC2CCC1C2)n1c(-c2ccco2)n[nH]c1=S` (stereo not drawn), the inhibition was -2.34% (inactive).

Regarding `CCC(C)N(CCNC(=O)CC1Oc2ccc(C)cc2NC1=O)C1CCCCC1` (stereo not drawn), the inhibition was 4.05% (inactive).

Turning to `CN(C)c1ccc(/C=C2\C(=N)N3C(=NC2=O)Sc2cc(S(C)(=O)=O)ccc23)cc1`, the inhibition was -6.57% (inactive).

On to `COc1ccc(NC(=O)c2ccccc2-c2ccccc2)c(C)c1`, for which the inhibition was -1.21% (inactive).

On to `N/C(=N\N=C\c1ccc(O)cc1O)N[N+](=O)[O-]`, for which the inhibition is 1.33% (inactive).

Turning to `CC(C)(O)C#Cc1ccc(CN2CCN(Cc3ccccc3)C(CCO)C2)s1` (stereo not drawn), the inhibition is 3.34% (inactive).

With `Cc1sc(NC(=O)c2ccco2)nc1-c1ccc2c(c1)CC(C)N2C(=O)C1CC1` (stereo not drawn), the inhibition was 3.65% (inactive).

With `COc1ccc(NC(=O)c2cccs2)cc1`, the inhibition was -2.83% (inactive).

As to `CCOC(=O)C1=C2N(C)c3ccccc3N2CCC1=O`, the inhibition is 0.79% (inactive).

For the molecule `Clc1ccc(Cn2nc(-c3ccccc3)nc2-c2ccccc2)cc1`, the inhibition was 7.14% (inactive).

For `O=C(Nc1nnc(-c2ccccc2)o1)NC1CCCCC1`, the inhibition is 0.77% (inactive).

With `COc1ccc(-c2ccc(OC)c([C@H]3[C@H]4C=CC[C@@H](C)[C@@H]4C(=O)N3Cc3ccccc3)c2)cc1C`, the inhibition was 1.44% (inactive).

As for `O=C(O)c1ccc(-n2cccc2/C=C2/NC(=O)N(c3ccccc3)C2=O)cc1`, the inhibition was 14.4% (active).

With `CCOc1ccccc1Cn1c(=O)sc2ccccc21`, the inhibition was -0.39% (inactive).

With `CCCOP(=O)(c1ccccc1)c1ccccc1`, the inhibition was 0.12% (inactive).

`Cc1ccc(NC(=O)CN2C(=O)NC3(CCc4ccccc43)C2=O)cc1Cl` (stereo not drawn): the inhibition was 2.43% (inactive).

In the case of `Cc1ccccc1S(=O)(=O)NC1OC(=O)C(Cl)=C1Cl` (stereo not drawn), the inhibition is 9.45% (inactive).

As to `Cc1ccc(N2C(=O)c3ccccc3C2C(=O)c2cc(C)ccc2O)cc1` (stereo not drawn), the inhibition was -7.05% (inactive).

Take `CCCNC(=O)c1ccc(CNc2c(N3CCC(C(=O)OCC)CC3)c(=O)c2=O)cc1`: the inhibition is -8.96% (inactive).

As for `CCOC(=O)C1=C(C)C(c2ccc(OC)cc2)NC(=O)N1` (stereo not drawn), the inhibition was -6.08% (inactive).

As for `CCc1c(C)sc(NC(=O)OC)c1C(=O)N1CCOCC1`, the inhibition was 2.3% (inactive).

For `COc1cc(/C=N/NC(=O)CCn2c3ccccc3c3ccccc32)cc(OC)c1OC`, the inhibition is 1.58% (inactive).

Regarding `O=C(/C=C/c1ccc2ccccc2n1)N1CCN(S(=O)(=O)c2ccccc2F)CC1`, the inhibition was -1.23% (inactive).

Turning to `CCCN1C(=O)c2cc(C(=O)Nc3ccc(OC)cc3OC)ccc2C1Nc1ccc(OC)cc1OC` (stereo not drawn), the inhibition is -6.94% (inactive).

On to `Cc1ccccc1NC(=O)CN1C(=O)S/C(=C\c2ccc(-c3cc(C(=O)O)ccc3C)o2)C1=O`, for which the inhibition was 19.2% (inactive).

As to `CCC(C)(C)n1nnnc1CN1CCC(n2c(C)nc3cc(C(F)(F)F)ccc32)CC1`, the inhibition was 2.13% (inactive).

Consider `Cc1cc(C(=O)N/N=C/c2sc(N3CCOCC3)nc2-c2ccccc2)c(C)o1`, for which the inhibition is 6.62% (inactive).

On to `O=C1N=C(N2CCOCC2)S/C1=C1\C(=O)N(Cc2ccccc2)c2ccccc21`, for which the inhibition is 0.6% (inactive).

As for `CCCCSc1nc(CCC)cc(=O)[nH]1`, the inhibition was 3.53% (inactive).

On to `O=C(Nc1ccccc1F)C1CCN(C(=O)Cc2ccccc2)CC1`, for which the inhibition is 15% (active).

As to `O=C(O)CCSc1nc2ccccc2s1`, the inhibition was 13.3% (active).

As to `CCC(=O)Nc1sc(C(=O)Nc2ccccc2OC)c(C)c1C(=O)OC`, the inhibition is 7.34% (inactive).

As for `Cc1cccc(-n2ncc3c(N(CCO)CCO)ncnc32)c1`, the inhibition was 2.36% (inactive).

In the case of `Cc1noc(C)c1C(=O)N1CCCc2ccccc21`, the inhibition was -6.07% (inactive).

As to `c1cc2nncn2nc1N1CCCC1`, the inhibition was -1.89% (inactive).

As to `COc1ccc(-c2nnc(SCC(=O)NCc3ccco3)n2C)cc1`, the inhibition is 3.67% (inactive).

With `Cc1cc(C)c(OCCN2C(=O)NC(C)(C)C2=O)c(Cl)c1`, the inhibition is 14.1% (active).

For `Cc1c(N=C2C=C(Br)C(=O)C(Br)=C2)c(=O)n(-c2ccccc2)n1C`, the inhibition was 14.5% (active).

As for `O=C(Nc1cc2c(ccc3ccccc32)oc1=O)C1CCCCC1`, the inhibition was 0.95% (inactive).

For `O=C1N=C(N2CCOCC2)S/C1=C\c1ccc(-c2ccccc2Cl)o1`, the inhibition was 2.7% (inactive).

In the case of `Cc1ccc(N2C(=O)c3ccccc3C2C(=O)c2ccc(C)c(C)c2O)cc1` (stereo not drawn), the inhibition is -5.61% (inactive).

As to `Nc1nc(CN2CCN(C(c3ccccc3)c3ccccc3)CC2)nc(Nc2ccccc2)n1`, the inhibition was -2.82% (inactive).

In the case of `O=C(Nc1ccccc1)c1ccccc1N=Cc1ccccc1O`, the inhibition is -2.01% (inactive).

Regarding `Cc1cc(C)n(-c2cc(N3CCN(S(=O)(=O)c4ccc(Cl)cc4)CC3)ccc2[N+](=O)[O-])n1`, the inhibition is 5.84% (inactive).

With `Cc1ccc(C(=O)NC(C)CCc2ccccc2)cc1[N+](=O)[O-]` (stereo not drawn), the inhibition is 3.64% (inactive).

As for `CCOc1ccc(-n2c(C)nnc2SCC(=O)N(CC)CC)cc1`, the inhibition was -6.69% (inactive).

Turning to `CCN(CC)S(=O)(=O)c1ccc(N2CCOCC2)c(NC(=O)CC(C)(C)C)c1`, the inhibition was 11.6% (inactive).

`CC(=O)Nc1ccc(NC(=O)CCCSc2nc3ccccc3[nH]2)cc1`: the inhibition was -7.79% (inactive).

Turning to `Cc1cc(/C=C2\C(=O)NC(=O)N(Cc3ccco3)C2=O)c(C)n1-c1ccc(C(=O)O)cc1`, the inhibition was 9.99% (inactive).

With `CCN(CC)c1ccc(/C=N/N2CCN(Cc3cccc4ccccc34)CC2)c(O)c1`, the inhibition is -0.67% (inactive).

As to `CC(C)(C)C(=O)COC(=O)c1cccc(NC(=O)c2ccco2)c1`, the inhibition is 3.57% (inactive).

Regarding `CCC(c1ccccc1)c1nnc(NC(=O)c2ccco2)s1` (stereo not drawn), the inhibition was 4.36% (inactive).

For the molecule `COc1ccc(F)cc1S(=O)(=O)Nc1ccc2c(c1)OCO2`, the inhibition was 14.9% (active).

As for `Cc1cc(N)n(-c2ccc3ccccc3c2)n1`, the inhibition is 0.94% (inactive).

With `CCOC(=O)NC(NCc1ccccc1)(C(F)(F)F)C(F)(F)F`, the inhibition was -2.58% (inactive).

For the molecule `Cc1cccc(C)c1NS(=O)(=O)c1ccc2c(c1)NC(=O)CO2`, the inhibition is 7.49% (inactive).

On to `Cc1cc(OCCCC(=O)NC2=NCCS2)ccc1Cl`, for which the inhibition is -5.02% (inactive).

Consider `CN(C)c1ccc(/C=C/c2ccc3ccccc3[n+]2C)cc1`, for which the inhibition is -0.66% (inactive).

Regarding `O=C(N/N=C/c1ccc(-c2ccc([N+](=O)[O-])cc2)o1)c1cccnc1`, the inhibition was 7.58% (inactive).

In the case of `COc1ccc(Cc2c(O)nc(SCC(=O)c3ccc(OC)cc3)[nH]c2=O)cc1`, the inhibition was 2.96% (inactive).

`C=C(C)C(=O)Nc1cccc(C2=NOC3(C2)C[C@@H](C(N)=O)N(C(=O)CC(c2ccccc2)c2ccccc2)C3)c1` (stereo partly drawn): the inhibition is 14.4% (active).

As for `NC(=O)[C@@H]1CC2(CC(c3cccc(NC(=O)COc4ccc(Cl)cc4)c3)=NO2)CN1C(=O)COc1ccc(Cl)cc1` (stereo partly drawn), the inhibition was 3.68% (inactive).

As to `CCOC(=O)C1=C2NC(=O)c3ccccc3N2C(=O)C1`, the inhibition was 13.7% (active).

Consider `CC(=O)NNC(=O)c1cc2c3ccccc3n(C)c2s1`, for which the inhibition was 2.59% (inactive).

Consider `Oc1ccc(N=Nc2ccc(Br)cc2)c(O)c1`, for which the inhibition is 7.96% (inactive).

Turning to `CCOc1cccc(CNCc2ccc(C(=O)O)cc2)c1`, the inhibition was -1.27% (inactive).

On to `COc1ccc(-c2nc3scc(-c4ccccc4)n3n2)cc1`, for which the inhibition was 5.16% (inactive).

On to `CCOc1cc(C2C(C(=O)OC)=C(C)N=C3SC(C)C(=O)N32)ccc1OC(C)=O` (stereo not drawn), for which the inhibition is -1.96% (inactive).

Take `Cc1nc(Nc2ccccc2)sc1C(=O)Nc1ccccc1`: the inhibition is 2.24% (inactive).

Take `O=C1CC(c2ccccc2)Cc2nc3nc(C(F)(F)F)nn3cc21` (stereo not drawn): the inhibition was 2.78% (inactive).

Turning to `Cc1ccc(C)c(NC(=S)NNC(=O)c2csc3c2CCCC3)c1`, the inhibition is -4.85% (inactive).

For `COc1cccc(C2=NN(C(=O)c3ccco3)C(O)(C(F)(F)F)C2)c1` (stereo not drawn), the inhibition was 3.28% (inactive).

Regarding `O=C1C2C3C=CC(CC3)C2C(=O)N1/N=C/c1c(O)ccc2ccccc12` (stereo not drawn), the inhibition is -1.22% (inactive).

Take `N#Cc1cc(N)ccc1-n1cccc1`: the inhibition is 13.7% (active).

`O=[N+]([O-])c1cc(S(=O)(=O)N2CCCC2)ccc1N/N=C/c1cccnc1`: the inhibition is -1.08% (inactive).

Take `O=Cc1s/c(=N\S(=O)(=O)c2ccccc2)n(CCCCl)c1Cl`: the inhibition was 14% (active).

As for `CC(C)S(=O)(=O)c1nsc2nc(=O)c(/C=C3\C=Nc4ccccc43)c(N)n12`, the inhibition was 14.9% (active).

For the molecule `O=C(Nc1ncc(Cc2cccc(C(F)(F)F)c2)s1)c1ccc(-c2cccc([N+](=O)[O-])c2)o1`, the inhibition is -6.86% (inactive).

In the case of `CC(C)=CC(=O)NCc1c(Cl)cccc1-n1cccc1`, the inhibition is 23.8% (active).

Regarding `COc1cccc(C(=O)Cn2c(=N)n(C)c3ccccc32)c1`, the inhibition is 13% (active).

As to `O=C(O)c1cc(-c2ccc(/C=N/Nc3ccc(Cl)cc3)o2)ccc1Cl`, the inhibition is -0.42% (inactive).

With `CCOc1cc2c(C#N)c(N3CCCC3)nc(N)c2c(N)n1`, the inhibition is 4.64% (inactive).

For `O=C1[C@H]2[C@H](C=CC[C@H]2C(=O)N2CCN(c3ccccc3)CC2)CCN1Cc1ccc(Cl)c(Cl)c1`, the inhibition was 0.58% (inactive).

With `Oc1c(C(c2ccccc2Cl)N2CCCC2)ccc2cccnc12` (stereo not drawn), the inhibition is -1.53% (inactive).

Take `Cc1ccccc1OCc1nc(C#N)c(N2CCCC2)o1`: the inhibition was -2.21% (inactive).

For `CC1=C(C(=O)OCc2ccccc2)C(c2ccsc2)NC(=O)N1C` (stereo not drawn), the inhibition was 0.99% (inactive).

As for `CCOC(=O)C1=C(N)OC2=C(C(=O)CCC2)C12C(=O)N1c3c(ccc(C)c32)C(C)=CC1(C)C` (stereo not drawn), the inhibition is 14.7% (active).

In the case of `CC(C)c1nnc(NC(=O)CCC(=O)N2CCN(Cc3ccccc3)CC2)s1`, the inhibition is 3.04% (inactive).
